Measured values taken from PubChem BioAssay (EPA / NIEHS).
Where “and” joins values, the source holds several entries; their conditions need not be identical. Equal values may be shown once. The source holds several records for some structures; these can differ, active in one and inactive in another. Calls of active or inactive are those of the source. The calls were made as follows: active = hit-call score of the fitted dose curve at least 0.9, where 1 is the maximum; inactive = score below 0.9.

Assay: ATG_ISRE_CIS: Attagene CIS-FACTORIAL HepG2 Assay for human Interferon Regulatory Factor 1 (IRF1) binding to an Interferon-Stimulated Response Element (ISRE) (AID 2282948)
Conditions: HepG2 ISRE cis-reporter (Attagene), mRNA transcription readout; actives raise or lower the signal
Method: ATG_CIS is a cell-based, multiplexed-readout assay that uses HepG2, a human liver cell line, with measurements taken at 24 hours after chemical dosing in a 24-well plate.ATG_ISRE_CIS is one of 52 assay component(s) measured or calculated from the ATG_CIS assay. It is designed to make measurements of mRNA induction, a form of inducible reporter, as detected with fluorescence intensity signals by Reverse transcription polymerase chain reaction (RT-PCR) and Capillary electrophoresis technology.Data from the assay component ATG_ISRE_CIS was analyzed into 1 assay endpoint. This assay endpoint, ATG_ISRE_CIS, was analyzed with bidirectional fitting relative to DMSO as the negative control and baseline of activity. Using a type of inducible reporter, measures of mRNA for gain or loss-of-signal activity can be used to understand the reporter gene at the transcription factor-level as they relate to the gene IRF1. Furthermore, this assay endpoint can be referred to as a primary readout, because this assay has produced multiple assay endpoints where this one serves a reporter gene function. To generalize the intended target to other relatable targets, this assay endpoint is annotated to the dna binding intended target family, where the subfamily is interferon regulatory factors.
Human liver HepG2 cells are transiently transfected with multiple reporter transcription units (MRTUs) in 6-well plates using FuGene 6 reagent (Roche; 3 ml FuGene/1 mg DNA). The MRTU constructs are regulated by a cis-regulating element (promoter). […] A major difference between the CIS and TRANS system is that in CIS activities of endogenous TFs are measured, whereas the TRANS assay evaluates changes in activities of exogenous, chimeric NR-Gal4 proteins. […] At the end of 24 hour incubation, total RNA was isolated using TriZol reagent (Invitrogen). The isolated RNA is then reverse-transcribed using oligo(dT) primer and Mo-MLV reverse transcriptase (Invitrogen) with DNAse I (Ambion) treatment for 30 min. The one-tenth of the produced cDNA was amplified by PCR using Taq DNA polymerase (Invitrogen) and two reporter sequence-specific primers. The PCR products were fluorescently labeled by primer extension with 6-arboxyfluorescein (6-FAM) 5'-labeled reporter sequence-specific primer (2 min at 95 C, 20 s at 68 C and 10 min at 72 C) and these products were digested with 5U of HpaI (New England Biolabs) for 2h at 37 C. The fragments were purified using Qiaquick PCR columns (Qiagen), analyzed on an ABI 3130xL genetic analyzer (Applied Biosystems) with peak positions identified by using a set of X-rhodamine (ROX)-labeled MapMarker1000 molecular weight standards (BioVentures). The raw capillary electrophoresis data was processed using Attagraph software (Attagene).

SMILES | outcome | AC50
C[C@]12CCC(=O)C=C1CC[C@@H]1[C@@H]2CC[C@]2(C)C(=O)CC[C@@H]12 | inactive | 
CCC(C)c1cc([N+](=O)[O-])cc([N+](=O)[O-])c1O (stereo not given) |  | 8.83 µM (active)
c1cc2ccc3cccc4ccc(c1)c2c34 | inactive | 
Cc1cccc([N+](=O)[O-])c1 | inactive | 
O=C(O)C(F)(F)C(F)(F)C(F)(F)C(F)(F)C(F)(F)C(F)(F)C(F)(F)C(F)(F)F | inactive | 150 µM (active) and 46.3 µM (active)
Oc1ccc(Cl)cc1Cl | inactive | 
Cc1cc(-c2ccc(N)c(C)c2)ccc1N | inactive | 
C=CC(=O)NCNC(=O)C=C | inactive | 
Oc1c(Cl)c(Cl)c(Cl)c(Cl)c1Cl | inactive | 78.7 µM (active) and 51 µM (active)
Cc1cc(O)ccc1Cl | inactive | 
CCC(C)(c1ccc(O)cc1)c1ccc(O)cc1 | inactive | 45.6 µM (active) and 50.3 µM (active) and 33.4 µM (active)
O=C(NC(=O)c1c(F)cccc1F)Nc1cc(Cl)c(OC(F)(F)C(F)F)c(Cl)c1 | inactive | 
CO/C=C(/C(=O)OC)c1ccccc1COc1cccc(C(F)(F)F)n1 | inactive | 
Clc1ccc(C(Cl)(Cl)Cl)cc1 | inactive | 
OCC(O)CO | inactive | 
Cc1ccccc1[N+](=O)[O-] | inactive | 
CN(C)CCO | inactive | 

SMILES | outcome | AC50
ClC1=C(Cl)[C@]2(Cl)[C@@H]3[C@@H](Cl)[C@H]4O[C@H]4[C@@H]3C1(Cl)C2(Cl)Cl |  | 57.6 µM (active)
O=C(O)C(F)(F)C(F)(F)C(F)(F)C(F)(F)C(F)(F)F | inactive | 
C[C@]12CCC(=O)C=C1CC[C@@H]1[C@@H]2CC[C@@]2(C)[C@H]1CC[C@]2(C)O | inactive | 
O=NN(c1ccccc1)c1ccccc1 | inactive | 
C1CC2OC2CC1C1CO1 (stereo not given) | inactive | 
Oc1ccc(C(c2ccc(O)cc2)(C(F)(F)F)C(F)(F)F)cc1 | inactive | 20.1 µM (active) and 11.1 µM (active)
O=C(O)C(F)(F)C(F)(F)C(F)(F)C(F)(F)C(F)(F)C(F)(F)C(F)(F)C(F)(F)C(F)(F)F |  | 48.2 µM (active) and 33.8 µM (active) and 90.4 µM (active)
CC1=C2C[C@H]3[C@@H](CC=C4C[C@@H](O)CC[C@@]43C)[C@@H]2CC[C@]12O[C@@H]1C[C@H](C)CN[C@H]1[C@H]2C | inactive | 
Nn1cnnc1 | inactive | 
Nc1ccc(-c2ccc(N)cc2)cc1 | inactive | 
CCOCCOC(C)=O | inactive | 
CC(C)C(=O)OCC(C)(C)C(OC(=O)C(C)C)C(C)C (stereo not given) | inactive | 
Sc1ccccc1 | inactive | 
COS(=O)(=O)OC | inactive | 
CCCCCCCCCC[N+](C)(C)CCCCCCCCCC |  | 24.9 µM (active)
Clc1ccc(C(c2ccccc2Cl)C(Cl)(Cl)Cl)cc1 (stereo not given) | inactive | 70.5 µM (active) and 82.3 µM (active)
CCOP(=S)(OCC)SCSC(C)(C)C | inactive | 63.5 µM (active)
